# Results filed as inconclusive are left out. Calls of active or inactive are those of the source. The calls were made as follows: active = hit-call score of the fitted dose curve at least 0.9, where 1 is the maximum; inconclusive = response in the unintended direction; inactive = score below 0.9.
# How the values were obtained:
# [1] = CCTE_Mundy_HCI_iCellGluta_NOG_NeuriteLength: CCTE's Neurite Outgrowth Assay in iCellGluta cells for Neurite Length, Mundy Lab (AID 2284318)
# Method in brief: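 Automated high-content imaging of betaIII-tubulin (Alexa Fluor-488) and Hoechst-stained cells gave neurite length, normalized to the DMSO baseline.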
# [2] = VALA_MIGHUV1_ScratchOnly_CellCount: Viability Assessment in the VALA Sciences human Umbilical Vein Endothelial Cell Migration (MIGHUV) Assay, Scratch Wound Inhibited Recovery (AID 2284327)
# Method in brief: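 HUVEC scratched after 24 h culture, chemical added within 30 min at 6 concentrations in triplicate (0.1% DMSO vehicle). After 24 h recovery, fixed cells were counted by Hoechst nuclear imaging in the wound area.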
smiles,measurement,setting,value
C[Si]1(C)O[Si](C)(C)O[Si](C)(C)O[Si](C)(C)O1,outcome,[1],inactive
CC(=O)Oc1ccccc1C(=O)O,outcome,[1],inactive
CCCCC(CC)COC(=O)CC(C(=O)OCC(CC)CCCC)S(=O)(=O)O (centres undefined),AC50,[2],78.2 µM (active)
Oc1ccc2ccccc2c1N=Nc1ccccc1,outcome,[2],inactive
